# Results: PubChem BioAssay (EPA / NIEHS)
# Inconclusive results are not listed. Activity calls are given as the source filed them. The calls were made as follows, unless noted: active = hit-call score of the fitted dose curve at least 0.9, where 1 is the maximum; inactive = score below 0.9.
# Key:
# [1] = APR_HepG2_CellCycleArrest_1hr: Apredica 1-hour HepG2 Assay for Cell Cycle Arrest (AID 2282666); conditions: high-content imaging, actives raise or lower the signal
# Outline: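 Cell cycle arrest scored from nuclear DNA content (Hoechst 33342) using high-content imaging of fixed HepG2 cells after 1 h treatment across 0.39–200 uM, in duplicate. Gain or loss fitted relative to 0.5% DMSO.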
# [2] = ACEA_ER_80hr: ACEA Biosciences xCELLigence Real-Time Cell Analysis on Estrogen Receptor Agonism for Proliferation (AID 2282667; active = hit-call score of the fitted dose curve at least 0.9, where 1 is the maximum); conditions: T47D proliferation, impedance (xCELLigence), 80 h
# Outline: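 Real-time electrical impedance tracked growth of the human breast line T47D, with the 80 h post-dosing value used. Dosing spanned eight 1:4 steps down from a 100 uM final top concentration, run in duplicate.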
# [3] = APR_HepG2_CellLoss_1hr: Apredica 1-hour HepG2 Assay for Cell Loss (AID 2282668); conditions: high-content imaging;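 also: curves fitted both ways against DMSO so gain or loss of cells counts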
# Outline: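 Cell number comes from high-content imaging of Hoechst-labelled nuclei in fixed HepG2 cells. Cells were exposed for 1 h to ten concentrations from 0.39 to 200 uM in 0.5% DMSO. Gain or loss was fitted against DMSO controls.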
# [4] = APR_HepG2_MicrotubuleCSK_1hr: Apredica 1-hour HepG2 Assay for Microtubule CSK Stabilty (AID 2282669); conditions: HepG2 microtubule cytoskeleton imaging, actives raise or lower the signal
# Outline: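 Alpha-tubulin immunofluorescence, imaged by automated high-content microscopy with Hoechst nuclear segmentation, measured cytoskeletal change after 1 h dosing of HepG2 at 0.39–200 uM in 0.5% DMSO. Activity fitted in both directions relative to DMSO.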
# [5] = APR_HepG2_NuclearSize_1hr: Apredica 1-hour HepG2 Assay for Nuclear Size (AID 2282670); conditions: high-content imaging, actives raise or lower the signal
# Outline: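 Nuclear size measured by high-content imaging of Hoechst 33342 nuclear stain after formaldehyde fixation; human HepG2 line exposed 1 hr to compounds at 0.39–200 uM in 0.5% DMSO, with bidirectional curve fitting relative to DMSO.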
# [6] = APR_HepG2_p53Act_1hr: Apredica 1-hour HepG2 Assay for p53 Activation (AID 2282671); conditions: high-content imaging, actives raise or lower the signal
# Outline: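 After 1 h exposure (0.39–200 uM, 0.5% DMSO final, duplicates), fixed HepG2 cells were labelled with anti-p53 antibody plus Hoechst nuclear stain. Fluorescence quantified by automated 20x imaging; changes fitted in both directions against DMSO.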
# [7] = APR_HepG2_P-H2AX_1hr: Apredica 1-hour HepG2 Assay for H2AX Phosphorylation (AID 2282673); conditions: high-content imaging, actives raise or lower the signal
# Outline: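 Phospho-H2A.x immunofluorescence (1:200, FITC secondary) plus Hoechst nuclear stain, quantified by high-content imaging in HepG2 after 1 hr compound exposure. Ten concentrations, 0.39 to 200 uM, in duplicate with 0.5% DMSO; fit both directions against DMSO.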
# [8] = APR_HepG2_MitoMass_1hr: Apredica 1-hour HepG2 Assay for Mitochondrial Mass (AID 2282674); conditions: high-content imaging, actives raise or lower the signal
# Outline: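 Mitochondrial mass is taken from MitoTracker Red CMXRos (250 nM, 30 min, pre-fixation) fluorescence imaged at 20x in HepG2 cells. Exposure lasted 1 hr across ten concentrations, 0.39 to 200 uM, 0.5% DMSO; DMSO baseline, bidirectional fitting.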
# [9] = APR_HepG2_CellCycleArrest_24hr: Apredica 24-hour HepG2 Assay for Cell Cycle Arrest (AID 2282905); conditions: imaging, actives raise or lower the signal;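 also: cell cycle arrest scored as ratio of 2N to 4N nuclear DNA content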
# Outline: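 Readout: Hoechst 33342 nuclear DNA content by high-content fluorescent imaging, six images/well, 20x. Human HepG2 liver cells, 24 hr compound exposure, 0.39–200 uM, final DMSO 0.5% v/v. Gain or loss fitted relative to DMSO baseline.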
# [10] = APR_HepG2_StressKinase_1hr: Apredica 1-hour HepG2 Assay for Stress Kinase (AID 2282906); conditions: HepG2 stress kinase (phospho-c-Jun) imaging, actives raise or lower the signal
# Outline: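 High-content imaging of phospho-c-Jun immunostaining (with Hoechst nuclear identification) after a 1 h exposure of HepG2 cells to 10 concentrations from 0.39 to 200 uM, final DMSO 0.5%. Fitted bidirectionally against DMSO.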
# [11] = APR_HepG2_NuclearSize_24hr: Apredica 24-hour HepG2 Assay for Nuclear Size (AID 2282907); conditions: high-content imaging, actives raise or lower the signal
# Outline: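 Read-out: nuclear diameter from Hoechst 33342 (2 ug/mL) imaging of fixed HepG2 cells, 20x, six fields/well. Compounds ran at 0.39–200 uM for 24 hr, 0.5% DMSO final. Gain or loss was fitted bidirectionally relative to the DMSO baseline.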
# [12] = APR_HepG2_CellLoss_24hr: Apredica 24-hour HepG2 Assay for Cell Loss (AID 2282908); conditions: high-content imaging;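 as to AC50: fit in both directions so a hit may be cell loss or gain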
# Outline: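 Read-out: Hoechst 33342-stained nuclei counted by automated fluorescence imaging after formaldehyde fixation and Triton permeabilization. Ten concentrations, 0.39 to 200 uM, duplicate wells, 0.5% DMSO final. Gain or loss of signal fitted relative to DMSO baseline.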
# [13] = APR_HepG2_MitoticArrest_24hr: Apredica 24-hour HepG2 Assay for Mitotic Arrest (AID 2282910); conditions: high-content imaging, actives raise or lower the signal
# Outline: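 HepG2, 24 hr dosing, 0.39–200 uM, 0.5% DMSO final. Formaldehyde-fixed, Triton-permeabilised, anti-phospho-histone H3 plus Hoechst. ArrayScan imaging at 20x; bidirectional fit vs DMSO baseline.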
# [14] = APR_HepG2_MitoMembPot_24hr: Apredica 24-hour HepG2 Assay for Mitochondrial Membrane Potential (AID 2282911); conditions: imaging, actives raise or lower the signal
# Outline: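 Cells are dosed for 24 hr across 0.39 to 200 uM with solvent held at 0.5% DMSO. They are then stained with 250 nM MitoTracker Red CMXRos for 30 min, fixed in 3.7% formaldehyde and imaged.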
# [15] = APR_HepG2_MitoMass_24hr: Apredica 24-hour HepG2 Assay for Mitochondrial Mass (AID 2282912); conditions: high-content imaging, actives raise or lower the signal
# Outline: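 HepG2, 24 hr dosing, 10 concentrations 0.39–200 uM in duplicate, DMSO 0.5% final. MitoTracker Red CMXRos 250 nM, 30 min pre-fix; 3.7% formaldehyde fix. Imaging-based fluorescence intensity; gain/loss fit vs DMSO baseline.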
# [16] = APR_HepG2_p53Act_24hr: Apredica 24-hour HepG2 Assay for p53 Activation (AID 2282913); conditions: high-content imaging, actives raise or lower the signal;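 also: p53 protein immunofluorescence averaged per cell in HepG2 with Hoechst nuclei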
# Outline: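 Human HepG2 liver cells; 24 hr cpd treatment, 0.39–200 uM, 0.5% DMSO final. Fixed in 3.7% formaldehyde, permeabilized with 0.5% Triton X-100, stained with anti-p53/Cy5 plus Hoechst 33342. Six images per well at 20x; gain or loss vs DMSO.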
# [17] = APR_HepG2_CellCycleArrest_72hr: Apredica 72-hour HepG2 Assay for Cell Cycle Arrest (AID 2282914); conditions: high-content imaging, actives raise or lower the signal
# Outline: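 Read-out is Hoechst-stained nuclear DNA content measured by automated fluorescence imaging (20x, six images per well), fitted in both directions relative to DMSO. Human HepG2 liver cells received 0.39–200 uM compound for 72 hr at 0.5% v/v DMSO.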
# [18] = APR_HepG2_MitoticArrest_1hr: Apredica 1-hour HepG2 Assay for Mitotic Arrest (AID 2282672); conditions: high-content imaging, actives raise or lower the signal
# Outline: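 Ten-point concentration series (0.39 to 200 uM, duplicates, 0.5% v/v DMSO) applied to human HepG2 liver cells for 1 hr. High-content imaging of phospho-histone H3 and Hoechst-stained nuclei after fixation and permeabilization; DMSO-normalised bidirectional fit.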
# [19] = APR_HepG2_MitoMembPot_1hr: Apredica 1-hour HepG2 Assay for Mitochondrial Membrane Potential (AID 2282675); conditions: imaging, actives raise or lower the signal
# Outline: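 Mitochondrial membrane potential read as MitoTracker Red CMXRos intensity by automated imaging of fixed HepG2 cells. Dye at 250 nM for 30 min pre-fixation; compounds 0.39 to 200 uM for 1 hour, duplicate wells, 0.5% DMSO.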
# [20] = APR_HepG2_MicrotubuleCSK_24hr: Apredica 24-hour HepG2 Assay for Microtubule CSK Stabilty (AID 2282909); conditions: HepG2 microtubule cytoskeleton imaging, actives raise or lower the signal
# Outline: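 Read-out: alpha-tubulin immunofluorescence intensity by automated high-content imaging of fixed HepG2 cells after 24 h compound treatment. Ten concentrations, 0.39 to 200 uM, in duplicate; DMSO 0.5% v/v. Taxol positive control; DMSO-normalized bidirectional curve fitting.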
smiles,measurement,setting,value
CCOP(=O)(OCC)Oc1nc(Cl)c(Cl)cc1Cl,outcome,[1],inactive
same,outcome,[2],inactive
same,outcome,[3],inactive
same,outcome,[4],inactive
same,outcome,[5],inactive
same,outcome,[6],inactive
same,outcome,[7],inactive
same,outcome,[8],inactive
same,outcome,[9],inactive
same,outcome,[10],inactive
same,outcome,[11],inactive
same,outcome,[12],inactive
same,outcome,[13],inactive
same,outcome,[14],inactive
same,outcome,[15],inactive
same,outcome,[16],inactive
same,outcome,[17],inactive
CS(=O)(=O)c1cc(C(F)(F)F)ccc1C(=O)c1cnoc1C1CC1,outcome,[1],inactive
same,outcome,[2],inactive
same,outcome,[3],inactive
same,outcome,[4],inactive
same,outcome,[6],inactive
same,outcome,[18],inactive
same,outcome,[7],inactive
same,outcome,[8],inactive
same,outcome,[9],inactive
same,outcome,[10],inactive
same,outcome,[12],inactive
same,outcome,[13],inactive
same,outcome,[14],inactive
same,outcome,[15],inactive
same,outcome,[16],inactive
same,outcome,[17],inactive
O=C(Nc1ccccc1-c1ccc(Cl)cc1)c1cccnc1Cl,outcome,[1],inactive
same,outcome,[2],inactive
same,outcome,[3],inactive
same,outcome,[5],inactive
same,outcome,[6],inactive
same,outcome,[18],inactive
same,outcome,[7],inactive
same,outcome,[8],inactive
same,outcome,[19],inactive
same,outcome,[9],inactive
same,outcome,[11],inactive
same,outcome,[12],inactive
same,outcome,[13],inactive
same,AC50,[14],66.8 µM (active)
same,outcome,[15],inactive
same,outcome,[16],inactive
same,outcome,[17],inactive
CCC(C)n1c(=O)[nH]c(C)c(Br)c1=O (stereo not given),outcome,[1],inactive
same,outcome,[2],inactive
same,outcome,[3],inactive
same,outcome,[4],inactive
same,outcome,[6],inactive
same,outcome,[7],inactive
same,outcome,[8],inactive
same,outcome,[9],inactive
same,outcome,[10],inactive
same,outcome,[12],inactive
same,outcome,[20],inactive
same,outcome,[13],inactive
same,outcome,[14],inactive
same,outcome,[15],inactive
same,outcome,[16],inactive
same,outcome,[17],inactive
N#CN=C1SCCN1Cc1ccc(Cl)nc1,outcome,[1],inactive
same,outcome,[2],inactive
same,outcome,[3],inactive
same,outcome,[4],inactive
same,outcome,[5],inactive
same,outcome,[6],inactive
same,outcome,[18],inactive
same,outcome,[7],inactive
same,outcome,[8],inactive
same,outcome,[19],inactive
same,outcome,[9],inactive
same,outcome,[12],inactive
same,outcome,[13],inactive
same,outcome,[14],inactive
same,outcome,[15],inactive
same,outcome,[16],inactive
same,outcome,[17],inactive
CNC(=O)Oc1cccc2ccccc12,outcome,[1],inactive
same,outcome,[2],inactive
same,outcome,[3],inactive
same,outcome,[4],inactive
same,outcome,[6],inactive
same,outcome,[18],inactive
same,AC50,[7],57.9 µM (active)
same,outcome,[8],inactive
same,outcome,[9],inactive
same,AC50,[12],50.5 µM (active)
same,outcome,[13],inactive
same,outcome,[14],inactive
same,outcome,[15],inactive
same,outcome,[16],inactive
same,outcome,[17],inactive
CCCC(=NOCC)C1=C(O)CC(CC(C)SCC)CC1=O (stereo not given),outcome,[1],inactive
same,outcome,[2],inactive
same,outcome,[3],inactive
same,outcome,[5],inactive
same,outcome,[6],inactive
same,outcome,[18],inactive
same,outcome,[7],inactive
same,outcome,[8],inactive
same,outcome,[19],inactive
same,outcome,[9],inactive
same,outcome,[12],inactive
same,outcome,[20],inactive
same,outcome,[13],inactive
same,outcome,[14],inactive
same,outcome,[15],inactive
same,outcome,[16],inactive
same,outcome,[17],inactive
COC(=O)N(C(=O)N1CO[C@@]2(C(=O)OC)Cc3cc(Cl)ccc3C2=N1)c1ccc(OC(F)(F)F)cc1,outcome,[1],inactive
same,outcome,[2],inactive
same,outcome,[3],inactive
same,outcome,[4],inactive
same,outcome,[6],inactive
same,outcome,[7],inactive
same,outcome,[8],inactive
same,outcome,[9],inactive
same,outcome,[10],inactive
same,outcome,[12],inactive
same,outcome,[13],inactive
same,outcome,[14],inactive
same,outcome,[15],inactive
same,outcome,[16],inactive
same,outcome,[17],inactive
